Sampled rows, rich in hits. Any-hit rate of the full collection: about 12%.
G9a block: blocks human histone lysine methyltransferase G9a. Potency, µM (titrated, usually from 102 µM), without a hit: top-dose activity, negative = inhibition, most hits filed as inhibitors. actives 8.8% (n = 350,000). G9a H3K9 monomethylation, AlphaScreen, 2 h. Q96KQ7; note: % is set by controls: 0 for no effect and ±100 for the full control effect; nearly all actives have a fitted effect of over 75% in size
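G9a (20 nM) preincubated 15 min RT with compounds, then 500 nM biotinylated H3K9 peptide and 20 uM SAM added; 2 h RT reaction. Monomethyl-H3K9 product detected by AlphaScreen with anti-H3K9me1 antibody, streptavidin donor and anti-rabbit IgG acceptor beads.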
Sfp inh: Sfp phosphopantetheinyl transferase inhibition. Biochemical Sfp PPTase activity, qHTS. actives 3.5% (n = 310,000). Potency, µM, for inactives: largest response in the series, negative = inhibition, most hits filed as inhibitors. Q9F4F7;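 note: the enzyme is Sfp with the accession as filed and its product quenches rhodamine fluorescence; 0% = enzyme reaction without inhibitor and -100% = no enzyme wells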
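Sfp 15 nM + cpd, 15 min RT; start w/ rhodamine-CoA 5 uM, BHQ-2-YbbR 12.5 uM (final); 50 mM Hepes pH 7.6, 10 mM MgCl2, 0.01% NP-40, 0.01% BSA; read 525/598 nm at 0 and 30 min.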
L3MBTL1 inh: blocks human L3MBTL1; Q9Y468; AlphaScreen L3MBTL1–H3K9me1 peptide binding; Potency, µM (titrated, usually from 57.1 µM), for the others: at the top dose activity, negative = inhibition, hits mostly inhibitors; actives 0.66% (n = 230,000); AID 485360; note: % is set by controls: 0 for no effect and ±100 for the full control effect; nearly all actives have a fitted effect of over 60% in size
Target sequence (Q9Y468 whole entry, looked up): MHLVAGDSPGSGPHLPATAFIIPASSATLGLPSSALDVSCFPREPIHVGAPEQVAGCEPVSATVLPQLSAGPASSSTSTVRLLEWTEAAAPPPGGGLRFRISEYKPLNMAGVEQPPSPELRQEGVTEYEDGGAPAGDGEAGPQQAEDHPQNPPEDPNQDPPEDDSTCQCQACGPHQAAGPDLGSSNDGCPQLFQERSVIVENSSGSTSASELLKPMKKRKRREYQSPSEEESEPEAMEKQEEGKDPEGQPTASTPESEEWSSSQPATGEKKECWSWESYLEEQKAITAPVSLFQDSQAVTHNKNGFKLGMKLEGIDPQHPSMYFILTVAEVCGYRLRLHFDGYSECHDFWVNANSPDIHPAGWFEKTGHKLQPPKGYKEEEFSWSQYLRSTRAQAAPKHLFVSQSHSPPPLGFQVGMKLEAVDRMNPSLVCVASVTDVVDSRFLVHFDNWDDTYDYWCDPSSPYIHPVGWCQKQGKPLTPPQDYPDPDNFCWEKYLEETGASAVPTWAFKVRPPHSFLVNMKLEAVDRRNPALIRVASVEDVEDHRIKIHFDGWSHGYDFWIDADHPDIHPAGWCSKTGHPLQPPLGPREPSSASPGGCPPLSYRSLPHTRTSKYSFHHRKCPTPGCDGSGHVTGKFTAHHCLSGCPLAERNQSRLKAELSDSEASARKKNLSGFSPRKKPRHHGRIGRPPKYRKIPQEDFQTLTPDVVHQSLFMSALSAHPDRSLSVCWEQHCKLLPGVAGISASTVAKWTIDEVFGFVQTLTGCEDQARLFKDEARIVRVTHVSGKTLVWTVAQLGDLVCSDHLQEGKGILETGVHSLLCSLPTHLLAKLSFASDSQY
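Displacement of a biotinylated histone H3(1-15) peptide monomethylated at Lys9 (75 nM) from L3MBTL1 (50 nM) was measured by AlphaScreen after a 30 min room-temperature compound incubation; cefsulodin titration served as intraplate control.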
JMJD2A Tudor inh: blocks the human JMJD2A Tudor domain; Potency, µM (highest dose often 114 µM), without a hit: top-dose activity change, negative = inhibition, hits mostly inhibitors; O75164; actives 4.4% (n = 390,000); AID 504339; AlphaScreen JMJD2A-Tudor / H3K4me3 peptide binding; note: % is set by controls: 0 for no effect and ±100 for the full control effect; nearly all actives have a fitted effect of over 50% in size
BAZ2B inh: blocks human BAZ2B | actives 4.4% (n = 360,000) | Potency, µM (series often up to 114 µM), without a hit: at the highest dose activity change, negative = inhibition, most hits filed as inhibitors | Q9UIF8 | AID 504333 | AlphaScreen BAZ2B-H3K14Ac peptide displacement; note: % is set by controls: 0 for no effect and ±100 for the full control effect; nearly all actives have a fitted effect of over 60% in size
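AlphaScreen displacement: compounds (up to 110uM) incubated 30 min at room temperature with a preformed 50 nM BAZ2B/50 nM biotinylated H3K14Ac peptide complex in PBS pH 7.4 with Tween-20. Donor and acceptor beads at 10 ug/mL final added, 20 min light-protected before reading.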
HP1b chromo inh: blocks HP1-beta chromodomain binding to methylated histone tails; actives 0.56% (n = 390,000); AID 540317; P83916; AlphaScreen HP1-beta / biotin-H3K9me3 peptide binding; Potency, µM (top dose mostly 114 µM), for inactives: at the highest dose activity change, negative = inhibition, most hits filed as inhibitors; note: nearly all actives have a fitted effect of over 70% in size
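AlphaScreen: HP1-beta (50 nM) preformed 30 min with biotin-H3(1-18)K9me3 peptide (50 nM) in PBS pH 7.4, 0.01% Tween-20. Compound added for 30 min at RT, then streptavidin donor/nickel chelate acceptor beads (10 ug/mL) for 30 min.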
An asterisk follows results filed as active; ? = inconclusive; . = not tested or not shown; ! = a repeat was not active; [ ] = dose if it differs, or a comment. Calls come from the whole dose curve; as a rule, active = well fitted curve in the direction sought with a large enough effect; inconclusive = small, poorly fitted or top-dose-only effect, or another doubt; inactive = no such curve, though single readings can be large; an effect the other way counts as inactive or inconclusive. Potency is the fitted concentration of half-maximal effect.

SMILES	G9a block	Sfp inh	L3MBTL1 inh	JMJD2A Tudor inh	BAZ2B inh	HP1b chromo inh
CN(Cc1ccon1)C(=O)CC1C(=O)NCCN1CC(C)(C)C (stereo unspecified)	45µM*	12%	1%	-10%[11.4 µM]	-6%	44%
COc1ccc(NC(=O)c2nc(S(=O)(=O)Cc3cccc(C)c3)ncc2Cl)c(OC)c1	-41%	4%	.	-14%	-37%	48%
COc1ccccc1NC(=O)CCn1nc(-c2ccccc2OC)c2c(C)cc(C)nc21	-33%[59 µM]	.	.	-23%	-18%	12%
CC(C)N1C(=O)S/C(=C/c2ccc3c(c2)n(C)c(=O)n3C)C1=O	6%[59 µM]	12%	4%	-22%	12%	6%
CCn1cc(CNC(=O)c2ccc(OC3CCN(Cc4ccccn4)CC3)cc2)cn1	19%	5%	.	-24%	-15%	25%[57 µM]
O=C1C2C3CC(C(Br)C3Br)C2C(=O)N1c1nccs1 (stereo unspecified)	.	.	.	-14%	.	31%
C#CCOCCOCCOCCNc1nc(N2CCN(C(=O)[C@H](CC(N)=O)n3cc(C(N)[C@@H](C)CC)nn3)CC2)nc(N2CCN(C(=O)[C@H](CCCCN)n3cc([C@@H](N)CC(N)=O)nn3)CC2)n1 (stereo partly specified)	.	.	-6%	79µM*	.	23%
O=C(O)CCCN1C(=O)C(=O)/C(=C(/O)c2ccccc2)C1/C=C/c1ccccc1 (stereo unspecified)	22%[0.501 µM]	8%	2%	45µM*	?	2%
CC(=O)c1c(O)cccc1O	.	25µM*	.	.	.	.
COc1ccc(NC(=O)C2CSC3c4ccccc4C(=O)N23)cc1 (stereo unspecified)	28µM*	-18%	-3%	-19%	?	13%
CCn1c(CCCc2ccc(OC)c(C)c2)n[nH]c1=S	.	?	-6%	?	-11%	38%
O=C(CCNS(=O)(=O)c1cccc(Cl)c1)OCC(=O)N1CCN(C(=O)c2ccco2)CC1	2%[2.33 µM]	.	-7%	?	-9%	6%
OCCN(Cc1ccccc1)Cc1ccc(C(F)(F)F)cc1	28µM*	-14%	.	7.9µM*	?	16µM*
COc1ccc([N+](=O)[O-])cc1NS(=O)(=O)c1ccccc1	0.79µM*	9%	?	-15%	0%	11%
CN(C)C(CNC(=O)c1ccc2nccnc2c1)c1ccco1 (stereo unspecified)	.	.	-4%	-27%	.	2%[57 µM]
CC(=O)C1=C(C)NC(SCc2ccc(C#N)cc2)=C(C#N)C1c1ccco1 (stereo unspecified)	?	?	4%	20µM*	-33%	34%
O=C(Nc1cccc(F)c1)c1ccc(-c2ccccc2Cl)o1	56µM*	1%	-8%	17%	?	50%
COc1cccc(CC(=O)N2CCc3nc(-c4ccc(OC)cc4C)c4c(c3C2)CO[C@@H](c2ccccc2)C4)c1	.	-12%	.	.	.	.
CCOc1ccc(C(=O)CSc2nnc(N)s2)cc1	32µM*	3%	0%	-5%	0%	30%
CN(C)S(=O)(=O)c1cc(NC(=O)COC(=O)c2ccc3c(c2)OCO3)ccc1Cl	-11%	-2%	1%	-29%	-3%	22%
Cc1cc(C(=O)CSc2nc3ccccc3[nH]2)c(C)n1C	?	-90%	-15%	56µM*	?	?
O=[N+]([O-])c1cccc(/C=N/N2CCN(Cc3ccc(Cl)cc3)CC2)c1	.	-2%	-24%	50µM*	20µM*	?
Cc1c(P(=S)(c2ccccc2)c2ccccc2)[n+]2ccccc2n1Cc1ccccc1	.	.	.	-18%	.	.
O=c1c(C=Nc2cccc(C(F)(F)F)c2)c[nH]n1-c1cccc(Cl)n1	50µM*	0%	5%	40µM*	?	-5%
COc1ccc([C@H]2[C@H](C(=O)OC(C)(C)C)N3N=Cc4ccccc4C3C23C(=O)c2ccccc2C3=O)cc1OC (stereo partly specified)	?	-10%	-19%	?	18µM*	-22%
SMILES	G9a block	Sfp inh	L3MBTL1 inh	JMJD2A Tudor inh	BAZ2B inh	HP1b chromo inh
COC(=O)c1c(NC(=O)c2cc(=O)c3cc(C)cc(C)c3o2)sc2c1CCC2	2%[59 µM]	.	.	-7%	-7%	36%
C/C(CCC(=O)OC[C@@H]1O[C@H](C#Cc2ccccc2)C=C[C@@H]1Oc1ccc(C)cc1)=N/OC[C@@H](O)COCc1ccco1	.	16%	.	.	.	.
CNC(=S)N(Cc1cc2cc(OC)c(OC)cc2[nH]c1=O)C1CCCC1	.	-26%	4%	-15%	0%	27%
CC(=O)OC1=CN(Cc2ccccc2)S(=O)(=O)c2ccccc21	6%[59 µM]	.	.	-11%	3%	20%
CC(C)CNC(=O)C1CCN(CC2CCCCC2)CC1	.	-3%	-1%	79µM*	-4%[57.1 µM]	-29%
O=C1NC(=S)SC1=Cc1ccc(Cl)cc1	.	.	.	?	.	-26%
Cn1c(N)nc2nc[nH]c2c1=S	.	.	.	40µM*	.	46%
COCCCNC(=O)C1CCN(Cc2cc3ccccc3n2Cc2cccc(C)c2)CC1	0%[59 µM]	.	.	-32%	?	2%
COc1ccc2[nH]c(C)c(C(=O)CN3CCOCC3)c2c1	?	?	.	-5%	?	19%
COc1ccccc1CN1CCCC(C(=O)N2CCCCC2)C1 (stereo unspecified)	18µM*	-8%	13%	1.8µM*	45µM*	71µM*
CC1=NNC(=O)/C1=C\c1cn(-c2ccccc2)nc1-c1cccs1	10µM*	32µM*	-2%	?	?	-13%
Cc1cccc(-c2nc(S(=O)(=O)c3ccc(F)cc3)c(NCCCN3CCOCC3)o2)c1	.	-10%	.	?	71µM*	?
CSc1ccccc1-c1nnc(NC(=O)Cc2ccccc2)o1	44%[59 µM]	10%	.	3%	-13%	45%
O=C(CSc1nccn1-c1ccccc1)NCc1ccc(F)cc1	-38%	10%	.	-9%	-21%	16%
COc1ccc(CN(Cc2ccccn2)S(=O)(=O)c2ccc(-n3cnnn3)c(OC)c2)cc1	50µM*	4%	0%	-13%	-33%	30%
O=C(O)Cn1c2ccccc2c2n[nH]c(=S)nc21	2.2µM*	45µM*	-13%	20µM*	50µM*	-20%
Cc1cc(C)cc(N(CC(=O)NCc2ccccc2Cl)S(=O)(=O)c2c(C)noc2C)c1	5%[59 µM]	.	.	-5%	.	28%
Cc1ccc(-c2nc(N3CCN(S(=O)(=O)c4ccc(F)cc4)CC3)c3ccc(Cl)cc3n2)cc1	.	.	.	-6%	.	33%
NS(=O)(=O)c1ccc(NC(=O)COC(=O)Cn2cnc3ccccc3c2=O)cc1	.	.	2%	-6%	.	29%
CC(=O)OCC1=C(C(=O)O)N2C(=O)C(NC(=O)Cn3nc(C(F)F)c(Cl)c3C)C2SC1 (stereo unspecified)	50µM*	5%	.	-14%	-35%	14%
